Some test systems named below: SK-MEL-2 melanoma; EKVX NSCLC; SN12C renal; UO-31 renal; TK-10 renal; ACHN renal; CAKI-1 renal; A498 renal; CCRF-CEM leukemia; MOLT-4 leukemia; SR leukemia; OVCAR-8 ovarian; OVCAR-5 ovarian; OVCAR-4 ovarian; SK-OV-3 ovarian; IGROV1 ovarian; OVCAR-3 ovarian; HS 578T breast; NCI/ADR-RES ovarian.
Common to all, as to experiment: NCI-60 one-dose screen, 48 h (100 = growth as untreated, 0 = no growth, -100 = all killed)
Holding throughout (settings): 10 µM unless noted

The panel holds about 83,000 compounds, 20% with a hit somewhere; the sample as a whole holds those more often.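 48-hour exposure, single concentration, 96-well plates; percent growth endpoint where 0 means no net growth. Active: below 10.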 Unmarked numbers belong to inactive results. Activity calls are given as the source filed them.

In the case of `CCOC(=O)c1cn2ncnc(Oc3ccc(NC(=O)NCCN4CCOCC4)c(Cl)c3)c2c1C`, the growth was 113% in the assay on SK-MEL-2 melanoma; 96.3% in the assay on EKVX NSCLC; 95.8% with SN12C renal; 80.8% with UO-31 renal; 98% in the assay on TK-10 renal; 99.5% with ACHN renal. Besides, the growth was 87.7% in the assay with CAKI-1 renal; 85.2% in the assay with A498 renal; 96.6% in the assay with CCRF-CEM leukemia; 106% in the assay on MOLT-4 leukemia; 105% in the assay with SR leukemia; 101% in the assay with OVCAR-8 ovarian. Also, the growth in the assay with OVCAR-5 ovarian is 96.4%; with OVCAR-4 ovarian, 96.3%; in the assay on SK-OV-3 ovarian, 92.2%; with IGROV1 ovarian, 101%; in the assay with OVCAR-3 ovarian, 105%; in the assay on HS 578T breast, 91.4%. For the same compound, the growth in the assay with NCI/ADR-RES ovarian was 101%.

Consider `COc1ccc(C2C(N)=NNC2c2cccc(O)c2)cc1` (stereo unspecified), for which the growth in the assay on SK-MEL-2 melanoma was 87.6%; in the assay with EKVX NSCLC, 95.5%; with SN12C renal, 96.4%; with UO-31 renal it was 83.7%; with TK-10 renal, 122%; with ACHN renal it was 106%. Besides, the growth with CAKI-1 renal is 88.7%; in the assay with A498 renal, 126%; with CCRF-CEM leukemia it was 105%; in the assay with MOLT-4 leukemia it was 96.7%; in the assay on SR leukemia, 81.2%; in the assay on OVCAR-8 ovarian, 93.8%. The growth with OVCAR-5 ovarian is 107%; with OVCAR-4 ovarian it was 108%; with SK-OV-3 ovarian, 98.9%; with IGROV1 ovarian, 90.6%; in the assay on OVCAR-3 ovarian, 106%; with HS 578T breast, 110%. Besides, the growth in the assay on NCI/ADR-RES ovarian is 99.1%.

With `O=C(Cc1ccc2c(c1)OCCO2)Nc1nc2ccc(F)cc2s1`, the growth with SK-MEL-2 melanoma is 70.5%; in the assay with EKVX NSCLC, 93.8%; with SN12C renal, 70.5%; in the assay with UO-31 renal, 62.5%; in the assay with TK-10 renal, 117%; in the assay with ACHN renal, 98%. The growth in the assay with CAKI-1 renal was 111%; in the assay on A498 renal, 104%; in the assay on CCRF-CEM leukemia, 87.3%; with MOLT-4 leukemia, 95.1%; with SR leukemia, 103%; in the assay with OVCAR-8 ovarian, 94.7%. In addition, the growth with OVCAR-5 ovarian was 90.3%; in the assay with OVCAR-4 ovarian it was 96.4%; with SK-OV-3 ovarian, 105%; in the assay on IGROV1 ovarian, 48.3%; with OVCAR-3 ovarian, 104%; with HS 578T breast, 106%. The growth with NCI/ADR-RES ovarian was 99%.

As to `c1ccc(CO[C@H]2CO[C@H]3[C@@H]2OC[C@@H]3Oc2ccc(Nc3ncnc4ccsc34)cc2)cc1`, the growth was 84% in the assay with SK-MEL-2 melanoma; 62.3% in the assay with EKVX NSCLC; 69.3% with SN12C renal; 42% in the assay on UO-31 renal; 99.6% in the assay with TK-10 renal; 72.1% with ACHN renal. In addition, the growth is 74.7% with CAKI-1 renal; 33.2% in the assay on A498 renal; 77.7% in the assay with CCRF-CEM leukemia; 64.5% in the assay on MOLT-4 leukemia; 60.6% with SR leukemia; 81.6% in the assay on OVCAR-8 ovarian. The growth with OVCAR-5 ovarian was 94.9%; in the assay with OVCAR-4 ovarian, 81.8%; in the assay with SK-OV-3 ovarian, 95.8%; with IGROV1 ovarian, 70.3%; with OVCAR-3 ovarian, 93.7%; in the assay on HS 578T breast it was 90.5%.

As to `CCOC(=O)c1sc2ncc(-c3ccc(OC)cc3)n2c1C`, the growth with SK-MEL-2 melanoma was 103%; with EKVX NSCLC, 94.8%; in the assay on SN12C renal, 92.1%; in the assay with UO-31 renal, 79.3%; in the assay with TK-10 renal, 156%; in the assay with ACHN renal, -100% (active). In addition, the growth in the assay with CAKI-1 renal is 96.3%; in the assay with A498 renal, 107%; in the assay on CCRF-CEM leukemia, 94.6%; with MOLT-4 leukemia it was 94.5%; in the assay with SR leukemia, 104%; in the assay on OVCAR-8 ovarian, 91.6%. For the same compound, the growth in the assay on OVCAR-5 ovarian is 105%; in the assay on OVCAR-4 ovarian it was 97.5%; with SK-OV-3 ovarian it was 78.7%; in the assay on IGROV1 ovarian it was 81.4%; in the assay with OVCAR-3 ovarian, 108%; in the assay with HS 578T breast it was 94.1%. Further, in the assay on NCI/ADR-RES ovarian, the growth was 92.3%.

Turning to `O=c1c2cc(F)ccc2sc2c(NCCN3CCOCC3)nc3ccccc3c12`, the growth in the assay on SK-MEL-2 melanoma was 110%; in the assay with EKVX NSCLC it was 91.6%; in the assay on SN12C renal, 72.8%; in the assay on UO-31 renal, 42%; with TK-10 renal, 79.2%; with ACHN renal, 64.7%. The growth with CAKI-1 renal was 33.2%; in the assay with A498 renal, 58.3%; in the assay on CCRF-CEM leukemia, 57%; in the assay on MOLT-4 leukemia it was 52.1%; in the assay on SR leukemia it was 28.3%; in the assay on OVCAR-8 ovarian it was 81.4%. The growth with OVCAR-5 ovarian was 89.5%; in the assay on OVCAR-4 ovarian, 67.5%; in the assay on SK-OV-3 ovarian it was 85%; with IGROV1 ovarian, 74.6%; in the assay with OVCAR-3 ovarian it was 76.8%; in the assay with HS 578T breast it was 63.3%. The growth in the assay with NCI/ADR-RES ovarian was 72.5%.

With `CC1=C(SCCC(=O)OC(C[Se]C2=C(C)C(=O)c3ccccc3C2=O)C(=O)NC(C)(C)C)C(=O)c2ccccc2C1=O` (stereo unspecified), the growth in the assay on SK-MEL-2 melanoma was 2.5% (active); in the assay with EKVX NSCLC, -71.2% (active); in the assay with SN12C renal it was -64.4% (active); in the assay with UO-31 renal, -41.2% (active); in the assay on TK-10 renal, -94.3% (active); in the assay on ACHN renal, -78.3% (active). Further, the growth with CAKI-1 renal is -56.4% (active); in the assay on A498 renal, -40.6% (active); with CCRF-CEM leukemia, -23% (active); with MOLT-4 leukemia, 13.1%; in the assay on SR leukemia, 18.7%; with OVCAR-8 ovarian it was -79.4% (active). The growth in the assay on OVCAR-5 ovarian is -68.9% (active); in the assay with OVCAR-4 ovarian, -91.5% (active); in the assay on SK-OV-3 ovarian it was -100% (active); with IGROV1 ovarian, -27.9% (active); in the assay with OVCAR-3 ovarian it was -97.6% (active); in the assay on HS 578T breast, -21.3% (active). Further, in the assay on NCI/ADR-RES ovarian, the growth is -68.6% (active).

In the case of `Cc1ccc(/C=C(\C#N)n2nc3cccc(F)c3n2)cc1`, the growth is 95.5% with SK-MEL-2 melanoma; 83.5% in the assay on EKVX NSCLC; 95.3% in the assay on SN12C renal; 72.3% in the assay with UO-31 renal; 90.8% in the assay on TK-10 renal; 79.7% in the assay with ACHN renal. The growth is 58.8% in the assay with CAKI-1 renal; 56% in the assay with A498 renal; 104% with CCRF-CEM leukemia; 102% in the assay with MOLT-4 leukemia; 62.8% with SR leukemia; 94.2% in the assay with OVCAR-8 ovarian. In addition, the growth in the assay with OVCAR-5 ovarian is 97.1%; with OVCAR-4 ovarian, 97%; in the assay with SK-OV-3 ovarian, 107%; in the assay on IGROV1 ovarian, 90.9%; with OVCAR-3 ovarian it was 84.4%; in the assay with HS 578T breast it was 91.5%. For the same compound, in the assay with NCI/ADR-RES ovarian, the growth was 86%.

The values above are taken from PubChem BioAssay (NCI).
